Compounds without any hit were thinned out: in the full panel of roughly 83,000, 20% have a hit.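 Note: values are percent growth. 100 is the growth of untreated cells, values between 100 and 0 indicate rising inhibition; between -100 and 0 indicates cell death.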 Unmarked numbers belong to inactive results. Activity calls are given as the source filed them.

This test relates to SK-OV-3 ovarian. The experiment in a line: NCI-60 one-dose screen, 48 h (100 = growth as untreated, 0 = no growth, -100 = all killed). To be noted: 10 µM unless noted. The method, then:
Growth inhibition of the SK-OV-3 human tumor cell line is measured as a screen for anti-cancer activity. Cells are grown in 96 well plates and exposed to the test compound for 48 hours. Compounds are tested at a single concentration, which is 10^-5 M for most compounds. The reported endpoint is percent growth (GI% or GIPRCNT), where numbers from 0 - 100% represent growth inhibition, and numbers from -100% - 0 represent cell death. For example, a value of 40 represents 60% growth inhibition. A value of 0 means no net growth occurred over the course of the experiment. A value of -40 indicates 40% of cells at the beginning of the experiment died by the end of the experiment. A value of -100 means all cells are dead at the end of the experiment.
NCI-60 Human Tumor Cell Lines Screen was performed using the standard one-dose NCI protocol, which is described in more detail at https://dtp.cancer.gov/discovery_development/nci-60/default.htm.
Compounds with GIPRCNT values below 10 were considered active. Activity score was based on GIPRCNT using the following formula: […]
Score is 0 for GIPRCNT values of 100 or above, 50 for GIPRCNT values of 0, and 100 for GIPRCNT values of -100.
As to `O=C1CCCCC1(c1ccccc1)c1ccccc1`, the growth was 101%.

Turning to `CCCCCc1cc[n+](CC(=O)c2ccc([N+](=O)[O-])cc2)cc1`, the growth was 93.9%.

`CN1CCN(Cc2ccc(NC(=O)c3cncc(C#Cc4cnc(N)c5cnccc45)c3)cc2C(F)(F)F)CC1`: the growth is -26.8% (active).

Regarding `FC(F)(F)c1ccccc1-c1cn2c(ccc3ccccc32)n1`, the growth was 80.5%.

Take `COc1ccc2c(c1)NC1=C(C(=O)OC1)C2c1cc(OC)c2c(c1)OCO2` (stereo not given): the growth was 13%.

`CCN(CC)CCC(CNc1c2ccc(Cl)cc2nc2ccc(OC)cc12)c1ccccc1` (stereo not given): the growth was 35.3%.

Turning to `COc1cccc(-c2nc3sccn3c2-c2ccnc(NCCCNS(=O)(=O)c3ccc(C(F)(F)F)cc3)c2)c1`, the growth is 72.6%.

For the compound `COc1ccc2c(c1)cn1c3ccc(OC)cc3[nH]c(=O)c21`, the growth is 22.5%.

`CCOC(=O)CC(=O)OC`: the growth is 101%.

As for `Cn1ccc(Nc2nccc(Oc3ccc(C(=O)Nc4cccc(F)c4)c(Cl)c3)n2)c1`, the growth was 15.9%.

For `O=C(Nc1ccc(Cl)c(Cl)c1)NS(=O)(=O)c1cnccc1Oc1ccc(F)cc1`, the growth was 88.7%.

Regarding `Nc1cccc(Cl)c1N`, the growth was 94.3%.

`Cc1nc2ncccc2nc1Nc1ccc(S(=O)(=O)Nc2ccccn2)cc1`: the growth is 89.1%.

`CC(O)CN1CCCCC1` (stereo not given): the growth was 107%.

For `COc1ccc(C(=O)c2cc(OC)c3c(c2)OCO3)cc1O`, the growth was 8.88% (active).

As to `N/C(=N\C(N)=N\c1nc2ccccc2s1)c1cccc(Br)c1`, the growth was 129%.

Take `CN(C[C@H]1Cc2c(cccc2N2CCN(c3ncccn3)CC2)CN1)[C@H]1CCCc2cccnc21`: the growth is 39.5%.

As to `O=C(CCl)N(C1CCCCC1)C1CCCCC1`, the growth is 117%.

Regarding `COc1ccc(-n2c(=O)sc3c(Cl)nc(C)nc32)c(OC)c1`, the growth was 83.8%.

With `C=C[C@@H]1C[C@@H]2Cc3c(C)cc(C)cc3N1O2`, the growth is 105%.

For `O=C(NCCCNc1nccc(-n2ccc3cccnc32)n1)c1c(F)cccc1F`, the growth is 116%.

In the case of `CCOC(=O)NNC(=S)Nc1ccccc1`, the growth was 111%.

With `CCCCOc1ccc(/C=C2/SC(N3CCOCC3)=NC2=O)cc1OCC`, the growth is -16.1% (active).

On to `CCNc1nc(S(=O)(=O)CC)nc2ccccc12`, for which the growth is 96.6%.

Turning to `COc1cc(-c2nn(-c3cccc(NC(=O)c4cccc(C(F)(F)F)c4)c3)cc2-c2ccncc2)ccc1Cl`, the growth is 7.18% (active).

Turning to `c1cc2[nH]ncc2cc1-c1nc2ccc3[nH]ncc3c2c2c1CCC2`, the growth was 5.23% (active).

With `C=CCSc1n[nH]c(-c2cccs2)n1`, the growth was 110%.

In the case of `Cn1ccc(=O)c(S(N)(=O)=O)c1`, the growth was 126%.

With `CCCCC(CC)OC(=O)C(Br)CC` (stereo not given), the growth was 114%.

Take `COc1cc(C(=O)/C=C/c2ccc3nc(-c4cc(F)cc(F)c4)sc3c2)cc(OC)c1OC`: the growth was 94.5%.

Consider `C=C1C(=O)O[C@H]2[C@H]1CC/C(Cn1cc(CNC(=O)c3cc4ccccc4[nH]3)nn1)=C\CC[C@@]1(C)O[C@@H]21`, for which the growth was 106%.

As to `N#C/C(=C1C=C/C(=N/O)C(Cl)=C/1)c1ccc(Cl)cc1`, the growth is 121%.

In the case of `Nc1cc2c([nH]c[n+]2CC#CCCl)c(SCC#CCCl)n1`, the growth was -21.7% (active).

Take `O=C(Nc1cccc(-n2cc(-c3ccncc3)c(-c3ccc(Cl)c(O)c3)n2)c1)c1ccccc1`: the growth was 80.1%.

Consider `CCCCCCCCCCCCNC(=O)[C@H]1CSC(c2cc(Br)cs2)N1` (stereo not given in full), for which the growth is -42.5% (active).

Consider `Cc1cc(N/N=C/c2nc(-c3ccccc3)oc2C)c2cc(Br)ccc2n1`, for which the growth is 78.3%.

Take `Brc1cccc(-c2cc(-c3ccc4c(c3)OCCCO4)[nH]n2)c1`: the growth was 53.1% [25 µM].

Regarding `O=C(Nc1ccc(NCCN2CCOCC2)nc1)c1ccc([N+](=O)[O-])cc1`, the growth is 107%.

Take `COc1cc(-c2nn(-c3cccc(NC(=O)Nc4cc(C(F)(F)F)cc(C(F)(F)F)c4)c3)cc2-c2ccncc2)ccc1Cl`: the growth is -9.79% (active).

As for `Cc1cc(C)n(-c2nnc3n2N=C(c2ccc(-c4ccccc4)cc2)CS3)n1`, the growth is 56.8%.

The values are drawn from PubChem BioAssay (NCI).
